# From PubChem BioAssay (NCATS)
# Records with an inconclusive call do not appear. A call without a number means that no potency is given here. Active and inactive are the calls of the source. Unless noted, calls follow the shape of the dose curve; as a rule, active = well fitted curve in the direction sought with a large enough effect; inconclusive = small, poorly fitted or top-dose-only effect, or another doubt; inactive = no such curve, though single readings can be large; an effect the other way counts as inactive or inconclusive.
# Tests used:
# [1] = tested on: Zika virus NS2B-NS3 protease; experiment: Primary screen GU AMC qHTS for Zika virus inhibitors (AID 1347154); settings: Zika NS2B-NS3 unlinked protease, AMC fluorogenic substrate; series mostly up to 54.1 µM; also: nearly all actives have a fitted effect of over 70% in size
# Procedure, shortened: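 Unlinked Zika NS2B hydrophilic domain/NS3 protease domain noncovalent complex (25 nM final) in 10 mM Tris-HCl pH 8.0, 0.01% Tween 20, with AMC peptide substrate. Fluorescence (ex 340, em 450 nm) change over 15 min, room temperature; percent inhibition fitted to 4-parameter Hill equation.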
# [2] = target: Nucleoprotein (Lymphocytic choriomeningitis virus (strain Armstrong)) (UniProt P09992); experiment: qHTS for Inhibitors of the Functional Ribonucleoprotein Complex (vRNP) of Lymphocytic Choriomeningitis Arenaviruses (LCMV): LCMV Primary Screen - GLuc reporter signal (AID 1347086; calls by dose curve; also: nearly all actives have a fitted effect of over 70% in size; also: potency is read from the fitted curve at half-maximal effect); settings: LCMV minigenome vRNP cell assay, Gaussia luciferase reporter; series mostly up to 57.5 µM
# Chain of Nucleoprotein (Lymphocytic choriomeningitis virus (strain Armstrong)) (P09992 whole entry, looked up): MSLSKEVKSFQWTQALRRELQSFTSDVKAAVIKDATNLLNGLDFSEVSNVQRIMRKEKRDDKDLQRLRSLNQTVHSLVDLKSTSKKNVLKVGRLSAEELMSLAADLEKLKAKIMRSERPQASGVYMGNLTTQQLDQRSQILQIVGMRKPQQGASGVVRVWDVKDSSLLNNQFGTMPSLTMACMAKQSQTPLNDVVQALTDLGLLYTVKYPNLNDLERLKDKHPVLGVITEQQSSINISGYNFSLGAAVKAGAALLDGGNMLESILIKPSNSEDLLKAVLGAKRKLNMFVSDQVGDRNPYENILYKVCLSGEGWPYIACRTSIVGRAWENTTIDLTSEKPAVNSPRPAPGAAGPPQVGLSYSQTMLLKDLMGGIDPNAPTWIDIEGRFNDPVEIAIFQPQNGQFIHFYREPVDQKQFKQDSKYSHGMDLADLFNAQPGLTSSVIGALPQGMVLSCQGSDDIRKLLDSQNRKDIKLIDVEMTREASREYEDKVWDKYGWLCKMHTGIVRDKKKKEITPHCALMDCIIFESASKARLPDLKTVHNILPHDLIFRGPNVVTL
# [3] = Primary qHTS to identify inhibitors of SARS-CoV-2 cell entry (AID 1645846; calls by dose curve; also: nearly all actives have a fitted effect of over 45% in size); settings: SARS-CoV-2 pseudovirus cell entry assay, luminescence; activity change, negative = inhibition: at 57.1 µM (top of the series) unless noted; series mostly up to 57.1 µM
# Procedure, shortened: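 HEK293 cells stably expressing human ACE2, pre-treated 1 h with compound, then infected with MLV particles pseudotyped with Wuhan-Hu-1 spike (C-terminal 19-aa truncation). Luciferase luminescence after 48 h at 37 °C, normalised to spike PP and bald PP.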
# Furin (Homo sapiens) = Furin (Homo sapiens) (UniProt P09958); experiment: Furin counterscreen qHTS for Zika virus inhibitors (AID 1347149); settings: furin enzymatic counterscreen, fluorogenic substrate; series mostly up to 57.5 µM;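 also: purified recombinant full-length human furin enzyme at 5 nM; fluorescence gain from furin cutting a BOC-RVRR-AMC peptide substrate over 15 min; top concentration of the series differs between compounds; nearly all actives have a fitted effect of over 70% in size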
# Chain of Furin (Homo sapiens) (P09958 whole entry, looked up): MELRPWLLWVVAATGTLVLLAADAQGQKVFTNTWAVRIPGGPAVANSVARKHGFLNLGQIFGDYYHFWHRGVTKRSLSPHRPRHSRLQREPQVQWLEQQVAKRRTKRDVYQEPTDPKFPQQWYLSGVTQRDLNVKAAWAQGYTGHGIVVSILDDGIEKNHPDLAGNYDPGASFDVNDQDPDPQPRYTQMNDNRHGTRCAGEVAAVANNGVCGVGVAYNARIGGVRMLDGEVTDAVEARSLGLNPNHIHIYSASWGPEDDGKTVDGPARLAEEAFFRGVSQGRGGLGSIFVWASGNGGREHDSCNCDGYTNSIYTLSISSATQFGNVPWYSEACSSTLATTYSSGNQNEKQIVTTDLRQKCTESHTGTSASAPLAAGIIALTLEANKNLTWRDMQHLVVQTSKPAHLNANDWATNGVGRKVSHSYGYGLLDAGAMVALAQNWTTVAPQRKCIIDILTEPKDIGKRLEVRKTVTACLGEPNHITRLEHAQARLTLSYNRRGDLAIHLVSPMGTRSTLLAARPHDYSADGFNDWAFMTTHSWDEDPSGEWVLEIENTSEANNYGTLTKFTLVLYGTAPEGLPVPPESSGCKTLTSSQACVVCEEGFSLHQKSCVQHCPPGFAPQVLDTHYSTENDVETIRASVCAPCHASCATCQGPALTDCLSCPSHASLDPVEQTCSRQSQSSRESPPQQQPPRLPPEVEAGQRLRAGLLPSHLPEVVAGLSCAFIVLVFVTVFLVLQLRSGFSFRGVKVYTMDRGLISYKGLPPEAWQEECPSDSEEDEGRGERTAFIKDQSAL
# Procedure, shortened: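 Fluorogenic cleavage of BOC-RVRR-AMC (2 microM final, Km ~15 µM) was monitored (ex 340, em 450 nm) at 37C after 15 min RT preincubation of 5 nM furin with compounds in HEPES pH 7.0 buffer with CaCl2 and Triton X-100. Percent inhibition was fitted to a 4-parameter Hill curve.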
# [4] = tested on: Zika virus NS2B-NS3 protease (unlinked); experiment: Optimization of GU AMC qHTS for Zika virus inhibitors: Unlinked NS2B-NS3 protease assay (AID 1347151); settings: recombinant ZIKV NS2B-NS3 protease, fluorogenic AMC substrate; series mostly up to 52.5 µM; also: nearly all actives have a fitted effect of over 80% in size
# Procedure, shortened: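 Noncovalent NS2B hydrophilic domain–NS3 protease complex (25 nM final) in 10 mM Tris-HCl pH 8.0, 0.01% Tween 20; AMC substrate, room temperature 15 min (~20% conversion); fluorescence change normalized, 4-parameter Hill fit.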
# [5] = Vero cells viability qHTS for Zika virus inhibitors (AID 1347167); settings: cytotoxicity counter-screen (Zika); series mostly up to 45.9 µM
# Procedure, shortened: (§1)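 Counter-screen for cytotoxicity of hits from NS2B-NS3 protease qHTS. Overnight-attached cells (2.5 x 10^5 cells/mL, DMEM/4% FBS) were dosed in titration, incubated 24 to 48 hours, then assayed by CellTiter Glo.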
# [6] = HepG2 cells viability qHTS for Zika virus inhibitors (AID 1347168); settings: Zika counter-screen; series mostly up to 45.9 µM
# Procedure, shortened: as §1
# [7] = Tertiary RLuc qRT-PCR qHTS assay for Zika virus inhibitors (AID 1347169); settings: infected Vero cells, reporter luminescence, 48-72 h; series mostly up to 45.9 µM; also: nearly all actives have a fitted effect of over 55% in size; also: potency is read from the fitted curve at half-maximal effect; as to activity change, negative = inhibition: top concentration of the series differs between compounds
# Procedure, shortened: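 Vero cells (1,000/well) infected with recombinant ZIKV-RLuc (Cambodian) at MOI 1-2 after compound addition, 48-72 hrs at 37 degrees C. Live-cell Renilla luciferase substrate added; luminescence read after 1-1.5 hrs.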
# [8] = Confirmatory qHTS for small molecule stabilizers of the endoplasmic reticulum resident proteome: Secreted ER Calcium Modulated Protein (SERCaMP) assay (AID 1508628); settings: SERCaMP secreted luciferase ER calcium/proteostasis reporter; series mostly up to 76.3 µM; also: potency is read from the fitted curve at half-maximal effect; nearly all actives have a fitted effect of over 40% in size
# Procedure, shortened: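 We seeded SH-SY5Y-GLuc-SERCaMP cells, added compounds (three concentrations in the primary run, eleven up to 76.6 uM in confirmation), incubated 16 h, depleted ER calcium with thapsigargin, and read luciferase 4 h later.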
# [9] = Cell Viability qHTS for small molecule stabilizers of the endoplasmic reticulum resident proteome (AID 1508629); settings: cell viability counter-screen, 100 nM thapsigargin for final 4 h;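 also: human SH-SY5Y neuroblastoma cells carrying the GLuc-SERCaMP reporter; compound exposure about 46 h in total before the viability read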
# [10] = Primary qHTS for small molecule stabilizers of the endoplasmic reticulum resident proteome: Secreted ER Calcium Modulated Protein (SERCaMP) assay (AID 1508630); settings: SH-SY5Y GLuc-SERCaMP (Gaussia luciferase released on ER calcium loss) secretion, thapsigargin, luminescence; series mostly up to 38.4 µM; also: potency is read from the fitted curve at half-maximal effect
# Procedure, shortened: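 GLuc-SERCaMP-expressing SH-SY5Y cells, pretreated 16 h with compound, are challenged with thapsigargin to empty ER calcium stores; after 4 h, coelenterazine is added directly to the medium and luminescence is imaged.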
# [11] = target: Cytochrome P450 3A4 (Homo sapiens) (UniProt P08684); experiment: qHTS Assay for Inhibitors and Substrates of Cytochrome P450 3A4 (AID 884); settings: recombinant CYP3A4, Luciferin-PPXE luminescence; series mostly up to 57.1 µM; also: nearly all actives have a fitted effect of over 50% in size
# Chain of Cytochrome P450 3A4 (Homo sapiens) (P08684 whole entry, looked up): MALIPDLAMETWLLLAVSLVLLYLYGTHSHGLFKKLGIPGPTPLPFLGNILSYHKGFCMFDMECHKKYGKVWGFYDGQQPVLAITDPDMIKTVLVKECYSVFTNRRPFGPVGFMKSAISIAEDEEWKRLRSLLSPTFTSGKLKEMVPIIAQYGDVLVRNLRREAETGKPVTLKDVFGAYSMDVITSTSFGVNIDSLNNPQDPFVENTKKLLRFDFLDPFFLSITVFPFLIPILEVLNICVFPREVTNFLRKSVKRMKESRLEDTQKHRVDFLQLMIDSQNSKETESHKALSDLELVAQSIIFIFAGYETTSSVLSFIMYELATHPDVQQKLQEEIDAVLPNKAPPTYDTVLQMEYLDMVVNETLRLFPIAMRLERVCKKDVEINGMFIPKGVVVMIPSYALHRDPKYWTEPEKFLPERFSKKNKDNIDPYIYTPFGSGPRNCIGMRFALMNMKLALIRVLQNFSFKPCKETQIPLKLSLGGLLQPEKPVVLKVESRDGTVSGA
# Procedure, shortened: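 20 nM human CYP3A4 with 25 uM Luciferin-PPXE (at KM) in 200 mM KPO4, preincubated 10 min with compound; NADPH regeneration started a 60 min RT reaction. Luciferin detected by luminescence, normalized to 57 uM ketoconazole as full inhibition.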
# [12] = Confirmation and Secondary Assay for Modulators of Hemoglobin Beta Chain Splicing at IVS2 654 locus (AID 910); settings: HeLa EGFP-654 splicing reporter, GFP fluorescence, 48 h; series mostly up to 46.1 µM;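 also: per-well total GFP intensity by laser scanning cytometry after 2-day treatment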
# Procedure, shortened: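 HeLa cells stably carrying EGFP interrupted by mutant beta-globin IVS2-654 intron (CMV-driven) were treated with compound for 2 days at 37C; corrected splicing was scored as total peak GFP intensity per well (488 nm excitation, 500-520 nm emission).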
# [13] = Confirmation and Secondary Assay for Modulators of Hemoglobin Beta Chain Splicing at IVS2 705 locus (AID 930); settings: HeLa EGFP-705 splicing reporter, GFP fluorescence, 48 h; series mostly up to 46.1 µM;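 also: HeLa cells stably expressing the EGFP-705 splicing reporter; GFP fluorescence per well restored by corrected splicing of the IVS2-705 intron in EGFP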
# Procedure, shortened: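 First, HeLa EGFP-705 cells are seeded at 500/well in Optimem with 2% FCS and left overnight. Next, compound or DMSO is added for 2 days. Finally wells are laser-scanned and total peak GFP intensity scored.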
# [14] = qHTS Assay for Lipid Storage Modulators (AID 1519; calls by dose curve); settings: Drosophila S3 cells, BODIPY lipid droplet/cell ratio, laser cytometry, cells loaded with oleic acid
# Procedure, shortened: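 Cells seeded at 5,000 per well were treated with compounds over a concentration series and loaded with oleic acid (400 uM, as added). Lipid droplet fluorescence (488 nm excitation, 500-530 nm channel) was read by laser-scanning cytometry and normalized to 20 uM Triacsin C.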
# [15] = Confirmatory screen GU Rhodamine qHTS for Zika virus inhibitors qHTS (AID 1347157); settings: purified enzyme assay, Rhodamine110 substrate fluorescence, 15 min; series mostly up to 114 µM; also: potency is read from the fitted curve at half-maximal effect; nearly all actives have a fitted effect of over 70% in size
# Procedure, shortened: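 Unlinked NS2B/NS3, 25 nM; Rhod110 peptide, 1.5 microM; compounds, up to 114 microM. Reaction run 15 min at RT in 10 mM Tris-HCl pH 8.0, 0.01% Tween 20; kinetic fluorescence change fitted with a 4-parameter Hill model.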
# [16] = Confirmatory screen NINDS Rhodamine qHTS for Zika virus inhibitors (AID 1347161); settings: purified enzyme assay, Rhodamine110 substrate fluorescence, 15 min; series mostly up to 114 µM; also: potency is read from the fitted curve at half-maximal effect; nearly all actives have a fitted effect of over 60% in size
# Procedure, shortened: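 Purified linked NS2B-NS3 protease (NS2B hydrophilic domain joined to NS3 protease by flexible linker), 25 nM in 10 mM Tris-HCl pH 8.0, 0.01% Tween 20. Compounds titrated, 15 min preincubation at room temperature; 1.5 microM Rhodamine110 substrate, FITC fluorescence change over 15 min.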
# [17] = tested on: Zika virus NS2B-NS3 protease (linked); experiment: 384 well plate NINDS AMC confirmatory qHTS for Zika virus inhibitors (AID 1347163); settings: Recombinant NS2B-NS3 protease, Ac-VKTGKR-AMC fluorescence; also: potency is read from the fitted curve at half-maximal effect; nearly all actives have a fitted effect of over 50% in size
# Procedure, shortened: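 Linked protease 5/30/60 nM final; cpds up to 1 mM final, ~15 min preinc. Substrate Ac-VKTGKR-AMC 30 microM final. RT, dark, 25 min; FI ex 355/em 460; normalized to no-enzyme/no-inhibitor ctrls.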
# [18] = tested on: Zika virus NS2B-NS3 protease (linked construct); experiment: 384 well plate NINDS Rhodamine confirmatory qHTS for Zika virus inhibitors (AID 1347164); settings: rhodamine-110 peptide substrate fluorescence; series mostly up to 316 µM;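 also: fluorescence from protease cleavage of Ac-LKRR-rhodamine 110 substrate; potency is read from the fitted curve at half-maximal effect; nearly all actives have a fitted effect of over 65% in size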
# Procedure, shortened: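 Linked NS2B-NS3 protease (final 5, 30 or 60 nM) preincubated ~15 minutes with compounds, then 10 microM Ac-LKRR-Rhodamine 110 added. Fluorescence (485/538 nm) read after 25 minutes at room temperature, normalized to no-enzyme and no-inhibitor controls.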
# [19] = Cytotoxicity counterscreen for inhibitors of SARS-CoV-2 cell entry (AID 1645845; calls by dose curve; also: nearly all actives have a fitted effect of over 50% in size); settings: cell viability (SARS-CoV-2 entry assay cells); series mostly up to 57.1 µM
# Procedure, shortened: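 Expi293F/hACE2 cells seeded overnight; cpd pin-transferred in DMSO, 1 h preincubation, + media, 48 h 37 C 5% CO2; ATPLite 1step luminescence; normalized to cells and no cells.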
smiles,measurement,setting,value
CC1OC(=O)[C@@H](C(C)C)NC(=O)C(C(C)C)OC(=O)[C@H](C(C)C)NC(=O)C(C)OC(=O)[C@@H](C(C)C)NC(=O)C(C(C)C)OC(=O)[C@H](C(C)C)NC(=O)C(C)OC(=O)[C@@H](C(C)C)NC(=O)C(C(C)C)OC(=O)[C@H](C(C)C)NC1=O (stereo not given in full),Potency,[1],inactive
C=C1C([C@@H](O)C[C@H](C)C2O[C@@]3(CCCCO3)CC[C@H]2C)OC2CC[C@@]3(CC[C@@H](/C=C/[C@@H](C)C4CC(C)=C[C@]5(O4)O[C@H](C[C@@](C)(O)C(=O)O)CCC5O)O3)OC2[C@@H]1O (stereo not given in full),"activity change, negative = inhibition",[1],0.872% [at 4.99 µM] (inactive)
Cc1ccc2c(=O)c3cccc(CC(=O)O)c3oc2c1C,Potency,[2],38.5 µM (active)
same,"activity change, negative = inhibition",[3],-28.2%
CN1CC[C@@]23CCCCC2C1Cc1ccc(O)cc13 (stereo not given in full),Potency,Furin (Homo sapiens),inactive
same,outcome,[4],inactive
same,Potency,[5],inactive
same,Potency,[6],inactive
same,Potency,[7],inactive
same,Potency,[8],3.98 µM (active)
same,max response,[9],30% (inactive)
same,Potency,[10],35.5 µM (active)
CCN1C[C@]2(COC)CC[C@H](OC)[C@@]34C5C[C@@H]6[C@@H](OC)C[C@@]7(OCO[C@@]7([C@@H](O)C23)[C@@H]14)C5[C@H]6OC (stereo not given in full),Potency,[1],inactive
O=c1c(O)c(-c2ccc(O)c(O)c2)oc2c(O)c(O)cc(O)c12,Potency,[11],inactive
same,Potency,[12],inactive
same,outcome,[13],inactive
same,"activity change, negative = inhibition",[14]; at 57.5 µM (top of the series),10.8% (inactive)
same,max response,[14]; measured here: cell count channel max response,-1.92%
same,max response,[14]; measured here: lipid channel max response,12.9%
same,Potency,Furin (Homo sapiens),inactive
same,Potency,[15],22.4 µM (active)
same,Potency,[16],11.2 µM (active)
same,Potency,[17],158 µM (active)
same,Potency,[18],100 µM (active)
same,"activity change, negative = inhibition",[7],35.9% [at 5.25 µM] (inactive)
NC(=O)[C@H](Cc1ccccc1)NC(=O)[C@H](Cc1c[nH]c2ccccc12)NC(=O)[C@@H]1CCCN1C(=O)[C@@H](N)Cc1ccc(O)cc1,"activity change, negative = inhibition",[1],11.2% [at 6.83 µM] (inactive)
COc1ccc(-c2coc3cc(O)cc(O)c3c2=O)cc1,Potency,[2],inactive
same,Potency,[19],inactive
C[C@H]1O[C@@H](O[C@H]2[C@@H](O)C[C@H](O[C@H]3[C@@H](O)C[C@H](O[C@H]4CC[C@]5(C)C6CC[C@]7(C)[C@@H](C8=CC(=O)OC8)CC[C@]7(O)C6CC[C@@H]5C4)O[C@@H]3C)O[C@@H]2C)C[C@H](O)[C@@H]1O (stereo not given in full),Potency,Furin (Homo sapiens),inactive
same,outcome,[4],inactive
same,Potency,[1],inactive
same,Potency,[5],inactive
same,Potency,[6],inactive
same,Potency,[7],0.147 µM (active)
same,Potency,[10],inactive
Clc1ccc(C2CC3CCC2N3)cn1 (stereo not given),Potency,[1],inactive
CC1OC(O[C@H]2C[C@@H](O)[C@]3(CO)[C@H]4[C@H](O)C[C@]5(C)[C@@H](C6=CC(=O)OC6)CC[C@]5(O)[C@@H]4CC[C@]3(O)C2)C(O)C(O)C1O (stereo not given in full),Potency,Furin (Homo sapiens),inactive
same,outcome,[4],inactive
same,Potency,[5],inactive
same,Potency,[7],0.147 µM (active)
